# According to PubChem BioAssay (NCATS):
# Inconclusive results are not listed. Entries that show only a call come without a potency. A number with no mark means an inactive call. Calls of active or inactive are those of the source. Calls follow the shape of the dose curve; as a rule, active = well fitted curve in the direction sought with a large enough effect; inconclusive = small, poorly fitted or top-dose-only effect, or another doubt; inactive = no such curve, though single readings can be large; an effect the other way counts as inactive or inconclusive.
# Key:
# [1] = Primary qHTS for inhibitors of nuclear receptor binding SET domain protein 2 (NSD2) in an isogenic RCH-ACV NSD2 p.E1099K mutant (9B) (AID 1645876)
# [2] = Primary qHTS for inhibitors of nuclear receptor binding SET domain protein 2 (NSD2) in an RCH-ACV wild type WT cells (2C) (AID 1645877); also: potency is read from the fitted curve at half-maximal effect
# Also: nearly all actives have a fitted effect of over 70% in size.
structure (smiles),measurement,setting,value
COc1ccc(C(O[C@@H]2O[C@H](CO)[C@@H](O)[C@H](O)[C@H]2O)C(CO)Oc2ccc(/C=C/CO)cc2OC)cc1O (stereo partly drawn),Potency,[1],inactive
same,Potency,[2],inactive
C=C1CCC2C(C)(C(=O)O)CC(O)CC2(C)C1CC/C(C)=C/C(=O)O (stereo not drawn),Potency,[1],inactive
same,Potency,[2],inactive
CC1(C)C(=O)N2c3ccccc3[C@]3(CC(n4cnc5ccccc5c4=O)C(=O)O3)[C@H]2N1O (stereo partly drawn),Potency,[1],inactive
same,Potency,[2],inactive
CC1[C@@H](O)[C@@H](O)C2[C@]3(C)C(C[C@H]4OC(=O)[C@H](O)[C@]1(O)[C@@]24C)C(C)(O)C[C@H](O)[C@H]3O (stereo partly drawn),Potency,[1],inactive
same,Potency,[2],inactive
CC1=C2[C@@H]([C@H](C)CC[C@H]2/C=C(\C)C(=O)O)[C@H](O)C1,Potency,[1],inactive
same,Potency,[2],inactive
CC1=CC[C@]2(C(=O)O[C@@H]3O[C@H](CO[C@@H]4O[C@H](CO)[C@@H](O[C@@H]5O[C@@H](C)[C@H](O)[C@@H](O)[C@H]5O)[C@H](O)[C@H]4O)[C@@H](O)[C@H](O)[C@H]3O)CC[C@]3(C)C(CCC4[C@@]5(C)C[C@@H](O)[C@H](O)[C@@](C)(CO)C5CC[C@]43C)C2C1C (stereo partly drawn),outcome,[1],inactive [at 9.23 µM]
same,outcome,[2],inactive [at 9.23 µM]
C[C@@H]1O[C@@H](O[C@H]2[C@H](O[C@H]3[C@H](O[C@H]4CC[C@@]5(C=O)C(CC[C@]6(C)C5CC=C5C7CC(C)(C)C[C@@H](O)[C@]7(C)CC[C@]56C)C4(C)C)O[C@H](C(=O)O)[C@@H](O)[C@@H]3O)OC[C@@H](O)[C@@H]2O)[C@H](O)[C@H](O)[C@H]1O (stereo partly drawn),"activity change, negative = viability loss",[1],-2.85% [at 9.23 µM]
same,"activity change, negative = cell killing",[2],-3.05% [at 9.23 µM]
C[C@@H]1CCN(C(=O)CC#N)C[C@@H]1N(C)c1ncnc2[nH]ccc12,Potency,[1],inactive
same,Potency,[2],23.5 µM (active)
CC(=O)OC[C@@]12[C@H](O)C[C@]3(C)C(=CCC4[C@@]5(C)CC[C@H](O[C@@H]6O[C@H](C(=O)O)[C@@H](O[C@@H]7O[C@H](CO)[C@@H](O)[C@H](O)[C@H]7O)[C@H](O)[C@H]6O[C@@H]6O[C@H](CO)[C@@H](O)[C@H](O)[C@H]6O)[C@](C)(CO)C5CC[C@]43C)[C@@H]1CC(C)(C)[C@@H](OC(C)=O)[C@@H]2O (stereo partly drawn),"activity change, negative = viability loss",[1],3.64% [at 9.23 µM]
same,outcome,[2],inactive [at 9.23 µM]
COC(=O)C1=CO[C@@H](O[C@@H]2O[C@H](CO[C@@H]3O[C@H](COC(=O)/C=C/c4ccc(O)cc4)[C@@H](O)[C@H](O)[C@H]3O)[C@@H](O)[C@H](O)[C@H]2O)[C@@H]2C(CO)=CC[C@H]12,Potency,[1],inactive
same,Potency,[2],inactive
COc1c(OC2OC(CO)C(O)C(O)C2O)ccc(O)c1C(=O)OCc1ccccc1O[C@@H]1O[C@H](CO)[C@@H](O)[C@H](O)[C@H]1O (stereo partly drawn),Potency,[1],inactive
same,Potency,[2],inactive
CC1CCC23COC(=O)C2=CC(O)CC3C1(C)CCC1=CC(=O)OC1O (stereo not drawn),Potency,[1],inactive
same,Potency,[2],inactive
CC(=O)O[C@H]1[C@H](C)[C@@H](O)[C@H]2[C@@H]1C=C(C(=O)O)[C@H]1C[C@@H]3[C@H]([C@H]21)[C@H]1C(=O)O[C@@H]2CC[C@@]3(C)O[C@]1(O)[C@@H]2C,Potency,[1],inactive
same,Potency,[2],inactive
C[C@@H]1C[C@H](O)/C=C/[C@H](O)[C@@H](O)CC(=O)O1,Potency,[1],inactive
same,Potency,[2],inactive
C=CCc1ccc(O[C@@H]2O[C@H](CO)[C@@H](O)[C@H](O)[C@H]2O)c(OC)c1,Potency,[1],inactive
same,Potency,[2],inactive
CC(C#N)C(C)O[C@@H]1O[C@H](CO)[C@@H](O)[C@H](O)[C@H]1O (stereo partly drawn),Potency,[1],inactive
same,Potency,[2],inactive
CC(C)CC(=O)n1cc(C(N)=O)c(=O)cc1C(O)c1ccccc1 (stereo not drawn),Potency,[1],inactive
same,Potency,[2],inactive
C=C1CC23CC1(O)CCC2C1=CC2OC(=O)C(C)(C2O)C1C3C(=O)O (stereo not drawn),Potency,[1],inactive
same,Potency,[2],inactive
COC1(CC(C)C)NC(=O)C(O)(Cc2ccccc2)NC1=O (stereo not drawn),Potency,[1],inactive
same,Potency,[2],inactive
CC(C)C1=CC2=CCC3[C@](C)(CCC[C@@]3(C)C(=O)O)C2CC1O (stereo partly drawn),Potency,[1],inactive
same,Potency,[2],inactive
COC12CC3C(C(C)C1=CC(=O)O2)C(O)C(OC(C)=O)C1C(C)(C)C(OC(C)=O)CCC31C (stereo not drawn),Potency,[1],inactive
same,Potency,[2],inactive
COc1ccc2c(c1O)OC[C@H]1c3ccc(O)cc3O[C@@H]21,Potency,[1],inactive
same,Potency,[2],inactive
COc1c(C)c(OCC=C(C)C)cc2c1C(=O)NC2=O,Potency,[1],inactive
same,Potency,[2],inactive
COc1cc2c(cc1O)C1(Cc3ccc4c(c3C1=O)OCO4)N(C)CC2 (stereo not drawn),Potency,[1],inactive
same,Potency,[2],inactive
